Shown are actives, neighbours in structure and some others; about 4.4% of the full set was active somewhere.
HPGD block = qHTS Assay for Inhibitors of HPGD (15-Hydroxyprostaglandin Dehydrogenase); 15-hydroxyprostaglandin dehydrogenase [NAD(+)] (Homo sapiens), P15428; purified HPGD, NADH fluorescence kinetic, PGE2 substrate; Potency, µM, inactives show at the top dose activity change, negative = inhibition, usual class: inhibitors; hit rate 4.3% among 150,000; active = well fitted inhibition curve with a large enough effect, not every such curve was filed as active; inconclusive = small, poorly fitted or top-dose-only effect, or another doubt; inactive = no such curve, though single readings can be large or run the other way
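NADH formation kinetics: reaction with 30 uM PGE2 and 1 mM NAD+ (final), 20 nM enzyme, Tris-HCl pH 8 with Tween 20, after 15 min compound preincubation at room temperature. Fluorescence change, last versus first of five reads.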
12-hLO inh = qHTS Assay for Inhibitors of 12-hLO (12-human lipoxygenase). Polyunsaturated fatty acid lipoxygenase ALOX12 (Homo sapiens), P18054. purified 12-hLO, xylenol orange hydroperoxide absorbance. Potency, µM (top dose mostly 57.1 µM), inactives show at the top dose activity change, negative = inhibition, most hits filed as inhibitors. hit rate 0.12% among 150,000; note: nearly all actives have a fitted effect of over 55% in size
Target sequence (P18054 whole entry, looked up): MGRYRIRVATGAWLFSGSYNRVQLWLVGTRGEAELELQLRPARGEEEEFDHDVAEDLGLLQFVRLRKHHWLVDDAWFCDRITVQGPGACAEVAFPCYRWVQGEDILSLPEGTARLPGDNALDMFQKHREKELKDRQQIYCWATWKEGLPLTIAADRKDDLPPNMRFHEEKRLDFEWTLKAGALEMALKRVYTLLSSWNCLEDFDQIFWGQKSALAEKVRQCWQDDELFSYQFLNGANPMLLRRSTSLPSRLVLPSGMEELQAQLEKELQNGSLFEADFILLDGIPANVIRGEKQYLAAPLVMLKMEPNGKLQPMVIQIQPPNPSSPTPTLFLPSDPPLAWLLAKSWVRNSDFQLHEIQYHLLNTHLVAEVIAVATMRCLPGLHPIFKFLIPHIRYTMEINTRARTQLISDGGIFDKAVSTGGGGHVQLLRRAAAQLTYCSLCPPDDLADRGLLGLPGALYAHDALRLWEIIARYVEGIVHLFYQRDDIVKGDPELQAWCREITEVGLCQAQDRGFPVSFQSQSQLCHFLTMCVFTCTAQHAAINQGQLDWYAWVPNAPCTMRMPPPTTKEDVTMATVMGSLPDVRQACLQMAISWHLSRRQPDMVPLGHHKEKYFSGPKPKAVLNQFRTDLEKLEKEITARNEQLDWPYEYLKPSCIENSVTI
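Purified human 12hLO (150 nM final) was preincubated with compounds for 15 min at room temperature in 25 mM Hepes pH 7.0, 0.01% Triton X-100, then reacted with 40 uM arachidonic acid for 30 min. Hydroperoxide was detected with ferrous iron/xylenol orange.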
p53ts 32C kill = qHTS Screen for Compounds that Selectively Target Cancer Cells with p53 Mutations: Cytotoxicity of p53ts Cells at the Permissive Temperature. AID 924, 2007. Potency, µM (highest dose often 46.1 µM), inactives show at the top dose activity change, negative = cytotoxicity, hits mostly cytotoxic. hit rate 0.93% among 130,000. H1299-p53A138V at 32C, ATP luminescence viability, 24 h;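 note: 0% = DMSO and -100% = full killing by reference compound; nearly all actives have a fitted effect of over 55% in size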
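Cells: H1299 p53ts (A138V), 600/well, pre-incubated 16–30 h at 37C. Cpd up to 46 uM, 24 h, 32C. Readout: ATPlite luminescence, 20 min RT. Normalization: DMSO vs tamoxifen 100 uM. AC50 by Hill equation.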
p53ts 39C kill = qHTS Screen for Compounds that Selectively Target Cancer Cells with p53 Mutations: Cytotoxicity of p53ts Cells at the Nonpermissive Temperature; H1299-p53A138V viability at 39C, ATP luminescence, 24 h; Potency, µM (titrated, usually from 46.1 µM), inactives show at the top dose activity change, negative = cell killing, usual class: cytotoxic; hit rate 1.5% among 130,000; AID 902, 2007; note: nearly all actives have a fitted effect of over 55% in size
* marks the source's active call; other numbers are inactive results; ? = inconclusive; . = not tested or not shown; [ ] = dose if it differs, or a comment. Unless noted, calls come from the whole dose curve; as a rule, active = well fitted curve in the direction sought with a large enough effect; inconclusive = small, poorly fitted or top-dose-only effect, or another doubt; inactive = no such curve, though single readings can be large; an effect the other way counts as inactive or inconclusive. Unless noted, % is set by controls: 0 for no effect and ±100 for the full control effect; potency is the fitted concentration of half-maximal effect.

SMILES | HPGD block | 12-hLO inh | p53ts 32C kill | p53ts 39C kill
OC[C@@H]1NC[C@@H](O)[C@@H](O)[C@H]1O | . | -1.7% | 5.0% | 12.9%
O=C(Nc1cccnc1)c1cc(-c2cccc(Cl)c2)on1 | . | . | 5.9% | 23.4%
N#CC1=C2SCN(Cc3ccccc3)CN2C(=O)CC1c1cccs1 (stereo unspecified) | 20µM* | -20.5% | -7.4% | -2.1%
Cn1cc(C2=C(c3cn(CCCSC(=N)N)c4ccccc34)C(=O)NC2=O)c2ccccc21 | -7.7% | -21.1% | ? | ?
Cc1ccccc1CSc1nc2c(c(=O)[nH]1)CCCC2 | 3.98µM* | 3.0% | . | .
O=C(CSCc1ccco1)c1cccs1 | 15.8µM* | -5.4% | -4.9% | -5.7%
Cc1ccc2cc3cc(C(=O)NCc4ccc5c(c4)OCO5)oc3nc2c1 | ? | 0.0% | 7.6% | 1.5%
COc1cccc(OCc2nc3ccccc3n2CCOc2ccccc2C)c1 | . | . | 97.8% | -14.3%
COC(=O)c1cc(=O)[nH]c(SCc2cccc(C)c2)n1 | -24.1% | 0.7% | -1.7% | -5.8%
COCCNC(=O)C(C)Oc1ccc(Cl)cc1Cl (stereo unspecified) | 31.6µM* | 5.1% | 1.7% | 4.5%
COc1cc(-c2noc(-c3ccc(NCc4ccco4)c([N+](=O)[O-])c3)n2)cc(OC)c1OC | . | . | -8.4% | -11.9%
O=C(NC(=S)Nc1ccc(N2CCOCC2)cc1)c1ccco1 | 22.4µM* | -0.6% | . | .
Cc1cc(C(=O)N2CCCCCC2)cs1 | 0.447µM* | 0.4% | 2.2% | 8.1%
O=C(NNc1nc2cc3c(cc2s1)OCO3)c1ccc(F)cc1 | 25.1µM* | -11.3% | . | .
COc1cccc(C2C(=O)N(C3CCCCC3)CC(=O)N2Cc2ccc(Cl)cc2)c1 (stereo unspecified) | . | . | 1.8% | -25.0%
CCN(CC)CC(=O)Nc1ccc(C)cc1Br | 15.8µM* | 0.4% | -3.3% | 3.4%
COc1nccnc1NS(=O)(=O)c1ccc(N=Cc2c(C)[nH]n(-c3ccc(C)c(C)c3)c2=O)cc1 | 22.4µM* | -3.0% | . | .
Cn1c(=O)c2[nH]c(/N=N\N3CCN(CCO)CC3)nc2n(C)c1=O | -6.6% | -3.3%[11.4 µM] | -2.4%[9.22 µM] | 4.1%[9.22 µM]
Cc1noc(C)c1-c1nccc(NC2CC2)n1 | . | . | -3.9% | 4.7%
O=C(CN1C(=O)CCC1=O)Nc1ccc(Br)cc1 | -17.3% | 5.62µM* | 3.4% | -11.2%
O=C(NCCCN1CCN(CCCNC(=O)c2ccc3c(c2)OCO3)CC1)c1ccc2c(c1)OCO2 | -17.8% | -4.1% | -1.9% | -4.8%
Clc1cccc(-n2ncc3c(N4CCCCC4)ncnc32)c1 | . | . | 3.16µM* | 6.31µM*
CCCN1Cc2cccc(C(=O)Nc3ccc(C(C)=O)cc3)c2C1=O | . | . | 8.1% | 13.9%
CCOC(=O)c1c(C)oc2c1c(C(c1cccnc1)N1CCN(C)CC1)c(O)c1ccccc12 (stereo unspecified) | -28.2% | -28.1% | 3.2% | -9.7%
COc1cccc(NS(=O)(=O)c2cn(C)c(=O)n(C)c2=O)c1 | -1.3% | 3.5% | 7.94µM* | 12.6µM*
SMILES | HPGD block | 12-hLO inh | p53ts 32C kill | p53ts 39C kill
CCNC(=O)CCCOc1ccc(Cl)cc1Cl | 14.1µM* | 0.2% | -9.1% | -9.9%
CCCCC[C@H](O)/C=C/C=C\CCCCCCCCCC(=O)O | -10.8% | 3.8% | . | .
O=C(CNC(=O)Cc1ccccc1)NCC(=O)OCc1ccccc1 | -11.8% | 7.2% | . | .
CCOC(=O)N1CCN(C(=O)c2ccc(Cn3c(=S)[nH]c4cc5c(cc4c3=O)OCO5)cc2)CC1 | -8.7% | 0.4% | 18.0% | 16.2%
CN1C(=O)/C(=C/c2ccccc2OCc2ccccc2)NC1=S | 11.2µM* | -0.4% | . | .
N=C(N)S[C@H]1c2ccccc2-c2cc([N+](=O)[O-])ccc21 | -13.2% | -1.4%[11.4 µM] | -3.2%[9.22 µM] | 3.1%[9.22 µM]
CC(C)=C1C(=O)NN(c2ccc(C)c(Cl)c2)C1=O | 15.8µM* | -27.2% | . | .
CCN(CC)CCCNC(=O)Cn1c(-c2cccs2)cc2cc(Cl)ccc21 | . | . | -5.1% | .
CCOC(=O)/C(=N\Nc1ccccc1)S(=O)(=O)c1ccccc1 | 14.1µM* | -2.6% | . | .
O=C(NCC1CCCO1)c1ccc(NC(=O)C2C3C=CC(C3)C2C(=O)O)cc1 (stereo unspecified) | -12.0% | -3.4% | . | .
CCOC(=O)c1sc(=S)sc1SCc1cccc(C(F)(F)F)c1 | 28.2µM* | -4.5% | . | .
Cc1ccccc1-c1n[nH]c(=S)n1/N=C/c1c(C)nn(-c2ccccc2)c1C | 3.55µM* | 0.9% | 25.9% | 23.0%
O=c1[nH]cnc2ccccc12 | -5.5% | 4.0%[0.00818 µM] | 9.5% | 2.1%
Cc1ccsc1/C=N/n1c(-c2ccco2)n[nH]c1=S | 14.1µM* | -3.2% | . | .
O=C(/C=C\Nc1cccc(F)c1)c1ccc2c(c1)OCO2 | . | -14.9% | 3.98µM* | 10µM*
CCOc1ccccc1Nc1nc(-c2cccc(Cl)c2)c2c(n1)-c1ccccc1OC2 | . | . | ? | 12.6µM*
CCOc1ccc(-c2cc(C(=O)NCCc3ccccc3)c3c(-c4ccc(C)cc4)[nH]nc3n2)cc1 | . | . | -12.5% | 15.8µM*
NNc1nncc2ccccc12 | -18.0% | -2.7% | 7.94µM* | 10µM*
C#CCOc1ccccc1CNc1ccccc1 | -1.5% | -4.6% | . | .
CCOC(=O)c1c(C)nn(Cc2cccc(Cl)c2)c1N | 28.2µM* | -5.8% | 1.4% | -2.8%
CCN1CCN(Cc2c(O)ccc3cc(-c4ccc(OC)cc4)c(=O)oc23)CC1 | . | . | -12.2% | -15.8%
COc1ccccc1C(=O)NC(=S)N1CCCc2ccccc21 | 8.91µM* | -13.2% | . | .
Cc1c(/C(O)=C2\C(=O)C(=O)N(CCCN(C)C)C2c2ccccc2)cnn1-c1ccccc1 (stereo unspecified) | 20µM* | -14.6% | . | .
Cc1nc(-c2ccc(S(=O)(=O)NCc3ccc(OC(C)C)cc3)cc2)co1 | . | . | -1.5% | -24.0%
CCN(CC)CCNC(=O)c1c(C)oc2ncnc(N3CCOCC3)c12 | . | . | 6.7% | -5.7%
SMILES | HPGD block | 12-hLO inh | p53ts 32C kill | p53ts 39C kill
O=C(O)CCNc1ncnc2nc[nH]c12 | -2.2% | -3.0%[11.4 µM] | -7.1%[9.22 µM] | -0.8%[9.22 µM]
COC(=O)c1ccc(OCC(=O)c2ccc(O)cc2O)cc1 | -14.0% | 0.9% | 12.6µM* | 12.6µM*
CCOc1cc(C(=S)N2CCOCC2)ccc1OS(=O)(=O)c1ccc(NC(C)=O)cc1 | -20.2% | -2.4% | . | .
COc1ccccc1-c1ccc(NC2CCCC2)nn1 | 6.31µM* | 6.5% | -4.3% | -15.5%
S=C1NC2=C(C(c3ccc(Br)cc3)N1)N1CCC2CC1 (stereo unspecified) | 3.0% | -8.1% | . | .
CC1(C)CCCN(C(=O)c2ccc3c(c2NCCO)C(=O)c2ccccc2C3=O)C1 | 15.8µM* | -0.8% | . | .
O=C(Cn1ncc2ccsc2c1=O)N1CCN(c2ccccc2F)CC1 | . | . | -10.6% | -4.2%

Screening data as filed in PubChem.
